In all, about 340,000 compounds went through this assay and about 6,200 (1.8%) were called active. Roughly 10% stayed inconclusive and do not appear here. The sample holds actives, similar compounds and a random draw of the others, so the mix is not that of the screen. Unmarked numbers belong to inactive results. Calls come from the whole dose curve; as a rule, active = well fitted activation curve with a large enough effect; inconclusive = small, poorly fitted or top-dose-only effect; inactive = no such curve, though single readings can be large or run the other way.
Experiment: A quantitative high throughput screen for small molecules that induce DNA re-replication in SW480 colon adenocarcinoma cells. For re-replication activation: % of control where 0% means no effect. Note: nearly all actives have a fitted effect of over 55% in size.
Conditions: Hoechst DNA content imaging, 48 h; series mostly up to 46.1 µM; re-replication activation: at the top concentration
Method in brief: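 Image-based DNA-content assay: after two days of treatment, nuclei were labelled with the DNA dye Hoechst and imaged, and hits were compounds raising the count of nuclei showing high fluorescence intensity.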
Potency is the fitted concentration of half-maximal effect.

Row | SMILES | re-replication activation [%] | Potency
1 | Cc1cccn2c(=O)c3cc(C#N)c(=O)n(CCCN4CCOCC4)c3nc12 | -24.6 | 
2 | O=C1NC(=O)C(CCc2ccccc2)(c2ccccc2)N1 (centres undefined) | 2.24 | 
3 | O=C(CN1C(=O)C2C3CCC(C3)C2C1=O)Oc1ccc2ccccc2c1 (centres undefined) | -7.39 | 
4 | c1ccc(-n2nnnc2N2CCOCC2)cc1 | -0.759 | 
5 | Oc1ccc(/C=N/NC2=NCCCCC2)c(O)c1 | -5.14 | 
6 | Cc1ccc(CN2CCC(n3nccc3NC(=O)CCCc3ccccc3)CC2)o1 | -0.682 | 
7 | CCN(CC)C(=O)[C@H]1CC(CC(=O)NCc2ccco2)C(=O)N2CCc3c([nH]c4ccccc34)[C@]12C (some centres undefined) | 0.301 | 
8 | COc1ccccc1-c1sc2ccccc2c1C#CC1(O)CCCCC1 | 4.55 | 
9 | COc1cc(OC)cc(C(=O)N[C@H](C(=O)Nc2nc3ccccc3[nH]2)C(C)C)c1 |  | 0.164 µM (active)
10 | Cc1ccnc(NC(=O)c2ccoc2C)c1 | 1.1 | 
11 | Cc1noc(C)c1C(=O)OC(C)C(=O)Nc1ccc2c(c1)OCO2 (centres undefined) | -9.61 | 
12 | CCCCC[C@@H]1C=C(C(=O)O)[C@H](c2ccc(C#N)cc2)N1S(=O)(=O)c1ccc(C)cc1 | -62.7 | 
13 | O=C(COc1cccnc1[N+](=O)[O-])Nc1ccc(Cl)cc1F | 0.413 | 
14 | Cc1[nH]c2ccc(C(=O)N3CCN(C)CC3)cc2c1C | -8.89 | 
15 | O=C(Nc1ccccn1)C1CCN(S(=O)(=O)c2ccccc2)CC1 | -5.61 | 
16 | COc1cccc(/C=N/Nc2ccc(S(=O)(=O)Nc3ccccc3C(=O)O)cc2[N+](=O)[O-])c1O | -6.27 | 
17 | COc1ccc(/C=C/C(=O)Nc2cccnc2)cc1OC | -1.89 | 
18 | CC1(C)CC(=O)C=C(Nc2ccccc2)C1 | -23.6 | 
19 | O=C1COc2c1ccc(O)c2O | 11.9 | 
20 | Cc1ccc(CC(=O)Nc2ccc(S(=O)(=O)N3CCOCC3)cc2)cc1C | -13.4 | 
21 | CNC(=S)NNC(=O)c1cccn(Cc2ccccc2)c1=O | 1.88 | 
22 | CCN1CCN(CCNC(=O)c2ccc(/C=C3/Sc4ccccc4N(Cc4cccc(C)c4)C3=O)cc2)CC1 |  | 20.6 µM (active)
23 | COc1ccc(NS(=O)(=O)c2ccc(C(=O)Nc3c(C)n(C)n(-c4ccccc4)c3=O)cc2)cc1 |  | 6.51 µM (active)
24 | C/C(=N\Nc1cccc(C(=O)O)c1)c1ccc2c(c1)Nc1ccccc1S2 |  | 8.2 µM (active)
25 | COc1ccc(CC(=O)NC(C)c2ccc(Cl)c(Cl)c2)cc1S(=O)(=O)N1CCOCC1 (centres undefined) | 2.95 | 

Row | SMILES | re-replication activation [%] | Potency
26 | CCOC(=O)C1=C(C)c2ccccc2OC1C(=O)OCC (centres undefined) | 1.25 | 
27 | C=CC[C@@H](Cc1ccc(F)cc1)C(=O)OC[C@H]1CCCN1C(=O)[C@H](CC=C)CC(=O)N(CCO)Cc1ccccc1 | 0.701 | 
28 | N#CC1(Nc2ccc(-c3ccc(Cl)cc3)cc2)CCCC1 | 1.38 | 
29 | O=C1C=C(c2ccc(Cl)cc2)C(=O)N1Nc1ccccc1 |  | 6.51 µM (active)
30 | OCC1(CO)CC2(C1)CC(CO)(CO)C2 | -2.65 | 
31 | COc1ccc(C2NCCCC2c2ccccc2)cc1 (centres undefined) | -1.86 | 
32 | CC(=O)c1ccc2c(c1)c1ccccc1n2CC(C)C | -4.69 | 
33 | COc1ccc(-c2csc(NC3OC(=O)c4ccccc43)n2)cc1 (centres undefined) | 81.4 | 
34 | CC1O[C@@H](OC2C(O)C(C)O[C@H](OC(=O)[C@]34CCC(C)(C)C[C@H]3C3=CCC5[C@@]6(C)CC(O)C(O[C@@H]7OC(CO)C(O)[C@@H](O)[C@@H]7O)[C@@](C)(C(=O)O)C6CC[C@@]5(C)[C@]3(CO)CC4)C2O[C@H]2OC(C)[C@@H](O[C@@H]3OCC(O[C@@H]4OC(CO)C(O)[C@H](O)C4O)[C@@H](O)[C@@H]3O)[C@H](O)C2O)C(O)C(O)C1O (some centres undefined) | -10.5 | 
35 | OCCN1CCN(CCO)C1=S | -4.81 | 
36 | O=C(Nc1ccc(Cl)cc1)C1c2cccc[n+]2CC(=O)N1Cc1ccc2c(c1)OCO2 (centres undefined) |  | 23.1 µM (active)
37 | O=C(O)c1ccc(Cn2cnc3c(=S)nc[nH]c32)cc1 | -1.18 | 
38 | Cc1cc(Nc2ccc(Cl)cc2)nc(N2CCOCC2)n1 | -110 | 
39 | Cc1ccc(S(=O)(=O)N(C)C2(C)CCS(=O)(=O)C2)cc1 (centres undefined) | -6.3 | 
40 | COc1ccc(C2CC(c3cccs3)=NN2C(=O)CCC(=O)O)cc1OC (centres undefined) | 8.15 | 
41 | COc1ccc(/C=N/NC(=O)C(C)N(c2ccc(OC)cc2)S(C)(=O)=O)cc1 (centres undefined) |  | 18.4 µM (active)
42 | COc1ccc(CSc2nc(N3CCOCC3)c3c(c2C#N)CC(C)(C)OC3)cc1 | 0.477 | 
43 | O=S1(=O)CCOC[C@H](Cc2ccccc2)N1Cc1ccccc1Br | 1.97 | 
44 | CCOc1ccc(N/C=C/C(=O)c2cc(OC)c(OC)c(OC)c2)cc1 |  | 0.58 µM (active)
45 | O=C(Nc1nnc(Cc2ccc(Cl)cc2)s1)c1cccnc1 |  | 18.4 µM (active)
46 | Cc1noc(C)c1C(=O)NCCc1ccc(S(N)(=O)=O)cc1 | -15.5 | 
47 | COC(=O)C1CCN(C(=O)COC(=O)c2cc(S(=O)(=O)N3CCOCC3)ccc2C)CC1 | -0.243 | 
48 | CCN(CC)c1ccc(NC(=O)c2ccc(Cl)nc2)cc1 |  | 16.4 µM (active)
49 | C[C@@H]1ON(C)[C@H]2C[C@H]3c4cc(N5CCN(C)CC5)ccc4CCN3C(=O)[C@@H]12 | -3.9 | 
50 | Cc1cn(C2CC(O)C(CO)O2)c(=O)n(CCCc2ccccc2)c1=O (centres undefined) | -5.17 | 

Row | SMILES | re-replication activation [%] | Potency
51 | O=C(O)C(CCc1ccccn1)c1ccccc1 (centres undefined) | -10 | 
52 | O=C(NN=Cc1ccc([N+](=O)[O-])cc1)C1CC1 | 3.41 | 
53 | Cc1ccc(CNC(=O)COC(=O)C2CCC2)cc1 | -1.38 | 
54 | Cc1ccc(SCc2c(C(=O)N/N=C/c3cccnc3)nnn2-c2nonc2N)cc1 | -16.9 | 
55 | Oc1cccc(CCc2ccccn2)c1 | -2.7 | 
56 | Cc1cc(N2CCCC2)ccc1NC(=O)COc1ccc(Cl)cc1 | -5.98 | 
57 | CCc1nc(C)cn1S(=O)(=O)c1cc(OC)c(C)cc1C | -6.97 | 
58 | COc1ccc(OC)c2[nH]c(=O)c(CCNC(=O)C(C)(C)C)cc12 | -5.04 | 
59 | Cc1ccc(-n2c(=O)c(C#N)cc3c(=O)n4ccccc4nc32)cc1C | 12.5 | 
60 | COc1cccc(NC(=O)COc2cccnc2[N+](=O)[O-])c1 | 3.79 | 
61 | Cn1cncc1C#Cc1c(-c2ccsc2)sc2ccccc12 | 4.17 | 
62 | CN(CCc1ccccc1)C(=O)c1cccc(NC(=O)Cc2ccc([N+](=O)[O-])cc2)c1 | -7.8 | 
63 | CCCSC(=S)NC1CCS(=O)(=O)C1 (centres undefined) |  | 16.4 µM (active)
64 | Cc1ccc(-c2ccnc3[nH]n(-c4ccccc4)c(=O)c23)cc1 | -3.91 | 
65 | Cc1c(CC(=O)NCCCCCC(=O)O)c(=O)oc2cc3occ(-c4ccccc4)c3cc12 | -3.23 | 
66 | COc1ccc(OCCNC(=O)c2cc(C3CC3)nc3c2cnn3C(C)C)cc1 | -6.37 | 
67 | CC(C)(C)S(=O)(=O)N1Cc2cc(CO)cc(CCO)c2[C@H]1CCO | -0.352 | 
68 | CCN(CC)c1ccc(/C=N/Nc2nc(C)cc(C)n2)c(O)c1 |  | 8.2 µM (active)
69 | COc1ccc(CNC(=O)C2CC(c3ccc(C(F)(F)F)cc3)=NO2)cc1 (centres undefined) | -4.92 | 
70 | C=CCn1c(SCc2ccccc2)nc2c1c(=O)[nH]c(=O)n2C | 3.01 | 
71 | O=c1[nH]c2c(c(=O)n1-c1ccccc1)CCO2 | -5.03 | 
72 | CCCCN(Cc1ccccc1)C(=O)C1CCN(Cc2sccc2C)CC1 |  | 14.6 µM (active)
73 | CCc1cc2c(=O)n(-c3ccccc3)c(SCC(=O)O)nc2s1 |  | 18.4 µM (active)
74 | O=C(/C=C/c1cccc(C(F)(F)F)c1)N1CCN(c2ccccn2)CC1 |  | 4.61 µM (active)
75 | COc1cc2cc(C(=O)N/N=C/c3cccc(OC)c3OC)[nH]c2cc1OC | 3.72 | 

Row | SMILES | re-replication activation [%] | Potency
76 | COc1ccc(CNC2CCCCC2)cc1 | -14.2 | 
77 | O=C(c1cc(=O)c2ccccc2o1)N1CCN(c2ccccc2)CC1 | -6.89 | 
78 | CCOC(=O)C1=C(CN2CCCCCC2)NC(=O)NC1c1cccc([N+](=O)[O-])c1 (centres undefined) | -5.96 | 
79 | COc1ccccc1CCNC(=O)C(=O)NCCC1CCCCN1S(=O)(=O)c1cccs1 (centres undefined) | -550 | 
80 | CCCC(CNC(=O)COC(=O)C1=NNC(=O)CC1)c1ccc(Cl)cc1Cl (centres undefined) | -6.55 | 
81 | c1ccc(C(=NNc2nc3ccccc3s2)c2ccccn2)cc1 |  | 0.259 µM (active)
82 | CCO[C@H]1OC(C(=O)NCc2ccccc2)=C[C@@H](c2coc3ccccc3c2=O)[C@@H]1CCCO | -2.42 | 
83 | COc1cc(OC)c(C(=O)NNC(=O)c2ccc(NS(=O)(=O)c3cccs3)cc2)cc1OC | -7.25 | 
84 | CC1CCCCC1NCC(=O)Nc1ccccc1C(=O)Nc1ccccc1 (centres undefined) | -3.41 | 
85 | Cc1cc(C)nc(NC(=O)Nc2ccccc2C(F)(F)F)n1 |  | 16.4 µM (active)
86 | COc1ccccc1-c1cc(C(=O)NCCCn2ccnc2)no1 | -8.25 | 
87 | Cc1cc(NC(=O)c2cc3ccccc3o2)no1 | -4.96 | 
88 | CC(C)C(=O)N1CCN(c2nc(-c3ccccc3)c3c(c2C#N)CC(C)(C)OC3)CC1 | -7.44 | 
89 | CCc1ccc(OCC(=O)NCC(c2ccc(Cl)cc2)N2CCCCC2)cc1 (centres undefined) |  | 9.2 µM (active)
90 | CC(C)NC(=O)Nc1cccc2c1O[C@@H](CN(C)S(=O)(=O)c1ccc(F)cc1)[C@@H](C)CN([C@H](C)CO)C2=O | 16 | 
91 | Cc1ccc(S(=O)(=O)Nc2ccc(F)c(S(=O)(=O)N3CCOCC3)c2)cc1 | 2.24 | 
92 | CCc1nnc(NC(=O)c2sc3nc(C)cc(COC)c3c2N)s1 | -3.2 | 
93 | CN(C(=O)c1cccc(NC(=O)Cc2ccc(NC(=O)C3CCCN(C(=O)C4CC4)C3)cc2)c1)C1CC1 (centres undefined) | -35.3 | 
94 | CC(C)Sc1nc(N)nc2c1ncn2C1OC(CO)C(O)C1O (centres undefined) | -2.18 | 
95 | CCOc1ccccc1NC(=O)Cn1nnc(C(=O)NCc2cccs2)c1N |  | 0.146 µM (active)
96 | O=c1ccn([C@@H]2O[C@H](CNS(=O)(=O)c3cc4ccccc4s3)[C@@H](O)[C@H]2O)c(=O)[nH]1 | -34 | 
97 | O=C(Cc1ccc(Cl)c(Cl)c1)Nc1ccc(SC(F)F)cc1 | 2.53 | 
98 | Cn1nnnc1SCC(=O)Nc1cccc(S(=O)(=O)N2CCCCC2)c1 | -3.5 | 
99 | COC(=O)c1ccc(CSc2nc3ccccc3c(=O)n2-c2cccc(OC)c2)o1 | -0.0715 | 
